The results in this text go back to patent US20220289795, “EFFICIENT METHOD FOR PREPARING PPR PROTEIN AND USE OF THE SAME” (EditForce, Inc., published 2022).

The target in this experiment is T1, NL_v2_PPR7 (Artificial Sequence).
T1 chain: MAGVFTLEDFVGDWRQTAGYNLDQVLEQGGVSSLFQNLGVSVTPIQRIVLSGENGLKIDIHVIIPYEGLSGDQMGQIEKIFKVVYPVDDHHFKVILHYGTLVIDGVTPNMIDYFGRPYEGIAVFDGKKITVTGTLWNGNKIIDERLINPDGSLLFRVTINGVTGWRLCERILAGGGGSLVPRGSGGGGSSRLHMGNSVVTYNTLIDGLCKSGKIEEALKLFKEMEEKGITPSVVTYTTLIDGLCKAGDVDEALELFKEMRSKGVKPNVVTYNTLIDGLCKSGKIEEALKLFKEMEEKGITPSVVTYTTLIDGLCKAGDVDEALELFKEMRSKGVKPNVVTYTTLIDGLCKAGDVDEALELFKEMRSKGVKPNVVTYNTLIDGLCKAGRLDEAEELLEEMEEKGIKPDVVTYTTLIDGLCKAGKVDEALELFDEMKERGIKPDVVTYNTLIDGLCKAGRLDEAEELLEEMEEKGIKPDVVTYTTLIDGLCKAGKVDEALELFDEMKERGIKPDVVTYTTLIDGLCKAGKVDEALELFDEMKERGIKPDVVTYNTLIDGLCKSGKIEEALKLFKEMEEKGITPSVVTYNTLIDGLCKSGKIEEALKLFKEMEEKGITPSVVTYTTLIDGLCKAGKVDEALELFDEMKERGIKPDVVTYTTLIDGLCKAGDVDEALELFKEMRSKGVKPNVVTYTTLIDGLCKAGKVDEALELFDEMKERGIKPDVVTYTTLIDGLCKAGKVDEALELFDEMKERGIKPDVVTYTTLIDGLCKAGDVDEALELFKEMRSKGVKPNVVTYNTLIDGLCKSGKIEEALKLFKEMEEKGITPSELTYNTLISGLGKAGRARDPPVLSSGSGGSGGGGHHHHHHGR
Description: RPB-ELISA. As to conditions: tags: N-terminal luciferase, C-terminal 6xHis; label: 5'-biotin; ssRNA. As for the experimental part:
RNA probes consisting of a designed 30-base sequence containing 18 bases of the target sequence and modified by biotinylation at the 5′ end (RNA_1, RNA_2, RNA_3, RNA_4, and RNA_5, SEQ ID NOS: 61 to 65) were synthesized (Grainer). To a streptavidin-coated plate (Thermo fisher), the 5′-end biotinylated RNA probes were added, reaction was allowed at room temperature for 30 minutes, and the plate was washed with a lysis buffer (20 mM Tris-HCl, pH 7.6, 150 mM NaCl, 5 mM MgCl₂, 0.5% NP-40, 1 mM DTT, 0.1% BSA). For background measurement, wells to which RNA was not added, but 100 μL of the lysis buffer, 1 μL of 100 mM DTT, and 1 μL of 40 unit/4 RNase inhibitor (Takara, 2313A) were added were also prepared. Then, 200 μL of a blocking buffer (20 mM Tris-HCl, pH 7.6, 150 mM NaCl, 5 mM MgCl₂, 0.5% NP-40, 1 mM DTT, 1% BSA) was added, and the plate surface was blocked at room temperature for 30 minutes. Then, 100 μL of E. coli lysate containing luciferase-fused PPR protein having a luminescence level of 1.5×10⁸ LU/μL was added to each well, and the binding reaction was allowed at room temperature for 30 minutes. The well was washed 5 times with 200 μL of a washing buffer (20 mM Tris-HCl, pH 7.6, 150 mM NaCl, 5 mM MgCl₂, 0.5% NP-40, 1 mM DTT). […] The background (luminescence signal value obtained with adding the PPR protein and without adding RNA) was subtracted from the luminescences of the samples to which a solution containing each RNA and PPR protein was added, and the obtained values were used as the binding powers between the PPR protein and RNA.
By using the v2 motif, PPR proteins for 23 kinds of target sequences (T_1 to T_3, and T_5 to T_24, SEQ ID NOS: […]) were prepared (NL_v2_PPR1 to 3, and NL_v2_PPR5 to 24, SEQ ID NOS: 56 to 58 and 70 to 88), and RPB-ELISA was used to analyze bindings of all the combinations. The experimental method was the same as that used in Example 3.
Consider GGUUAGAGAUACAGUGUG, for which the binding signal is 20.6 log2 luminescence.
In the case of GUCAGAGGGUUCUGGAUU it was 21.1 log2 luminescence.
For the sequence GGUGGUGAGGCCCUGGGC, the binding signal was found to be 21.4 log2 luminescence.
With GACUCAGGAAUCGGCUCU, the binding signal was 20.5 log2 luminescence.
